Holding throughout (format): functional
In assay [1] the test system is Plasmodium falciparum. The assay can be described thus: GSK_TCMDC: Inhibition of Plasmodium falciparum 3D7 in whole red blood cells, using parasite LDH activity as an index of growth. Test compounds present at 2uM.
For assay [2], the system named is Plasmodium falciparum. The assay is described as follows: GSK_TCMDC: Inhibition of Plasmodium falciparum Dd2 in whole red blood cells, using parasite LDH activity as an index of growth. Test compounds present at 2uM.
Assay [3] has as its system HepG2. The assay is described as follows: GSK_TCMDC: Percent inhibition of human HepG2 cell line. Test compounds present at 10uM.

A word on the Inhibition: it is the change of the read-out against control, counted positive when it falls.

Consider `Br.Oc1ccc2nc(N3CCNCC3)nc(NCCCc3ccccc3)c2c1`, for which the Inhibition in assay [1] was 100%; in assay [2], 0%; in assay [3], 14%.

In the case of `O=C(NC1CC1)c1ccc(N2CCC(Cc3ccccc3)CC2)c([N+](=O)[O-])c1`, the Inhibition in assay [1] was found to be 96%; in assay [2], 83%; in assay [3], 12%.

For the molecule `Cc1cccc(C=NN=c2cc(C)[nH]c3ccc(F)cc23)n1`, the Inhibition in assay [1] was determined as 95%; in assay [2], 45%; in assay [3], 1%.

For `COc1ccc2c(NCCc3ccccc3)cc(-c3ccccc3)nc2c1.Cl`, the Inhibition was found to be 98% in assay [1], 1% in assay [2] and 13% in assay [3].

As to `CCCC1N=C(N)N=C(N)N1c1ccccc1.Cl` (centres undefined), the Inhibition is 93% in assay [1], 0% in assay [2] and 0% in assay [3].

For the molecule `O=C(Nc1ccsc1C(=O)NC1CCCCC1)c1ccc(F)cc1`, the results for the Inhibition in assay [1], in assay [2] and in assay [3] were 86%, 11% and 3%, respectively.

In the case of `CCc1cc([C@H]2O[C@@H](n3cnc4c(NCC(c5ccccc5)c5ccccc5)nc(NCCNc5ccccn5)nc43)[C@H](O)[C@@H]2O)on1.O=CO`, the Inhibition in assay [1] is 94%; in assay [2], 32%; in assay [3], 14%.

On to `CCC(=O)N1CCc2cc(Br)cc(S(=O)(=O)N3CC(C)CC(C)C3)c21` (centres undefined), for which the Inhibition is 85% in assay [1], 84% in assay [2] and 5% in assay [3].

`CN(CC(=O)Nc1ccc(F)c(F)c1F)c1ncnc2sc(-c3ccccc3)cc12`: the Inhibition was found to be 95% in assay [1], 34% in assay [2] and 0% in assay [3].

For `Cc1ccc(CN2CCCN(Cc3cccc(NC(=O)c4cc5ccccc5s4)c3)CC2)cc1.O=C(O)C(F)(F)F`, the Inhibition was 87% in assay [1], 28% in assay [2] and 32% in assay [3].

Turning to `COc1cc(Nc2nccc(N3CCC(NC(=O)C4COc5ccccc5O4)C3)n2)cc(OC)c1OC` (centres undefined), the Inhibition in assay [1] came to 90%; in assay [2], 58%; in assay [3], 5%.

Regarding `CCCc1cnc2nc(N)nc(N)c2c1C`, the Inhibition in assay [1] was determined as 93%; in assay [2], 3%; in assay [3], 68%.

`COc1ccc(-c2ccc(NC(=O)c3cccc(F)c3)cc2)cc1CN1CCCN(C)CC1.O=C(O)C(F)(F)F`: the Inhibition in assay [1] amounted to 100%; in assay [2] it was 49%; in assay [3] it was 32%.

For `COc1ccc(N2C(N)=NC(N)=NC2(C)C)cc1.Cl`, the Inhibition turned out to be 94% in assay [1], 29% in assay [2] and 0% in assay [3].

In the case of `Nc1nc(N)c2c(ccc3[nH]ccc32)n1`, the Inhibition in assay [1] stood at 88%; in assay [2], 0%; in assay [3] it was 58%.

Turning to `Cl.N=C(N)NN=Cc1ccc2c(c1)Cc1ccccc1-2`, the Inhibition in assay [1] came to 100%; in assay [2], 81%; in assay [3], 72%.

Take `CCC[C@@H]([C@@H](CC1CCCCC1)C(=O)N[C@@H](CCOC(=O)NCC)C(=O)Nc1nccs1)N(O)C=O`: the figures for the Inhibition in assay [1], in assay [2] and in assay [3] were 100%, 79% and 0%, respectively.

For `CCCn1cnc2cc(C(=O)Nc3ccc(-c4cccc(CN(C)C)c4)cc3)ccc2c1=O`, the Inhibition in assay [1] was found to be 95%; in assay [2], 6%; in assay [3], 26%.

Regarding `Br.CCCCCCCCn1c2c(c(=N)c3c1CCC3)CCCC2`, the Inhibition was 100% in assay [1], 100% in assay [2] and 57% in assay [3].

Consider `COc1ccc(-c2cc(C(=O)Nc3ccc4[nH]c(-c5ccccc5)nc4c3)[nH]n2)cc1.O=C(O)C(F)(F)F`, for which the Inhibition in assay [1] amounted to 90%; in assay [2], 78%; in assay [3], 77%.

As for `CCNc1cc(C(=O)N[C@@H](Cc2ccccc2)[C@H](O)CNCCc2cc(OC)cc(OC)c2)cc(N2CCCCS2(=O)=O)c1.Cl`, the Inhibition in assay [1] was 89%; in assay [2], 28%; in assay [3], 3%.

Consider `Br.CCC(C)c1cccc(C(C)CC)c1OCCCON1C(N)=NC(N)=NC1(C)C` (centres undefined), for which the Inhibition amounted to 91% in assay [1], 98% in assay [2] and 51% in assay [3].

Consider `Cc1cccn2c(=O)c3cc(C(=O)NC(C)c4ccccc4)c(=N)n(CCN4CCOCC4)c3nc12` (centres undefined), for which the Inhibition in assay [1] was determined as 100%; in assay [2], 5%; in assay [3], 6%.

With `CCCc1cc(Cc2cnc(N)nc2N)cc(CCC)c1OCCCC(=O)OCC`, the Inhibition in assay [1] was found to be 94%; in assay [2], 0%; in assay [3], 0%.

As for `CN(C)CC(O)C(c1ccccc1)c1cccc(Br)c1.Cl` (centres undefined), the Inhibition is recorded as 98% in assay [1], 9% in assay [2] and 22% in assay [3].

Turning to `CCCC(C)N(Cc1ccc(C(C)(C)C)cc1)C(=O)c1ccc(OC)cc1` (centres undefined), the results for the Inhibition in assay [1], in assay [2] and in assay [3] were 100%, 98% and 7%, respectively.

As to `COc1ccc(C(=O)CCC(=O)N(Cc2ccc(-c3ccc(CNCCc4ccc(S(C)(=O)=O)cc4)cn3)cc2)Cc2ccc3c(c2)OCO3)cc1F.O=C(O)C(F)(F)F`, the results for the Inhibition in assay [1], in assay [2] and in assay [3] were 95%, 41% and 13%, respectively.

On to `Cc1csc2nc(-c3ccccn3)nc(Nc3ccncn3)c12.O=C(O)C(F)(F)F`, for which the Inhibition turned out to be 97% in assay [1], 85% in assay [2] and 47% in assay [3].

Regarding `Cc1cc(C(=O)OCC(N)=O)c(C)n1-c1ccc(F)cc1`, the figures for the Inhibition in assay [1], in assay [2] and in assay [3] were 97%, 96% and 0%, respectively.

Take `CN1CCCN(Cc2cccc(-c3cccc(NC(=O)c4ccc(Cl)cc4)c3)c2)CC1.O=C(O)C(F)(F)F`: the Inhibition came to 100% in assay [1], 44% in assay [2] and 35% in assay [3].

`COc1ccc2nc(C)cc(Nc3ccc(Oc4ccc5ccccc5c4Cl)c(Cl)c3)c2c1`: the Inhibition in assay [1] is 100%; in assay [2], 98%; in assay [3] it was 32%.

`CC(=O)c1c(C)[nH]c(C(=O)Nc2ccc(-c3nc4ccc(C)cc4s3)cc2)c1C`: the Inhibition in assay [1] stood at 92%; in assay [2], 40%; in assay [3] it was 11%.

With `O=C(Nc1nc(-c2cc(F)ccc2F)cs1)c1cncc(Br)c1`, the Inhibition in assay [1] came out at 85%; in assay [2], 3%; in assay [3] it was 16%.
